This is part of a sample that, as a whole, favours compounds with a hit. Of some 83,000 tested, about 20% had one in any assay.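 Plates (96-well) were seeded with cells, treated with compound at one concentration, and incubated for 48 hours before percent growth was determined.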 The source made the active and inactive calls. The calls were made as follows: active = growth percent below 10; inactive = the rest.
Tests used:
Assay in all cases: NCI-60 one-dose screen, 48 h (100 = growth as untreated, 0 = no growth, -100 = all killed)
Conditions in all cases: 10 µM unless noted
T-47D breast = system: T-47D breast
MDA-MB-435 melanoma = system: MDA-MB-435 melanoma
SW-620 colon = system: SW-620 colon
MCF7 breast = system: MCF7 breast
HCT-116 colon = system: HCT-116 colon
HCC-2998 colon = system: HCC-2998 colon
KM12 colon = system: KM12 colon

Measured: growth

CCN=Cc1c(O)c(O)c(C(C)C)c2cc(C)c(-c3c(C)cc4c(C(C)C)c(O)c(O)c(C=NCC)c4c3O)c(O)c12
inactive: T-47D breast 35% | MDA-MB-435 melanoma 68.1% | SW-620 colon 29.2% | MCF7 breast 27.3% | HCT-116 colon 22.5% | HCC-2998 colon 38.9% | KM12 colon 21.3%

CC1Cc2c(Cl)ncnc2N(C)c2ccccc21 (stereo not drawn)
inactive: T-47D breast 42.5% | MDA-MB-435 melanoma 14.9% | SW-620 colon 14% | MCF7 breast 14.1% | HCT-116 colon 12.9% | HCC-2998 colon 34.5% | KM12 colon 11.3%

Nc1ccc2c(c1)Cc1cc(NC(=O)C(F)(F)F)ccc1-2
inactive: T-47D breast 81.8% | MDA-MB-435 melanoma 102% | SW-620 colon 105% | MCF7 breast 60.1% | HCT-116 colon 108% | HCC-2998 colon 105% | KM12 colon 97.7%

O=C1CC(C(F)(F)F)Cc2nc3ccc(Br)cc3cc21 (stereo not drawn)
inactive: T-47D breast 62.9% | MDA-MB-435 melanoma 94.4% | SW-620 colon 92.4% | MCF7 breast 74.3% | HCT-116 colon 73.9% | HCC-2998 colon 109% | KM12 colon 64.4%

COc1ccc(-c2cc(-c3ccc(Cl)cc3)nc(SCCCCCCC(=O)NO)n2)cc1
active: T-47D breast -2.44%
inactive: MDA-MB-435 melanoma 39.2% | SW-620 colon 25.5% | MCF7 breast 22.1% | HCT-116 colon 14.9% | HCC-2998 colon 59.8% | KM12 colon 45.9%

CC(C)=CC/C=C(/C)[C@H]1CC[C@]2(C)[C@@H]1CC[C@@H]1[C@@]3(C)CC/C(=N/O)C(C)(C)[C@@H]3CC[C@]12C
inactive: T-47D breast 27.2% [100 µM] | MDA-MB-435 melanoma 52.2% [100 µM] | SW-620 colon 61.3% [100 µM] | MCF7 breast 36.1% [100 µM] | HCT-116 colon 24.1% [100 µM] | HCC-2998 colon 69.5% [100 µM] | KM12 colon 51.6% [100 µM]

CCCCCCNC(=O)Nc1ncnc2c1ncn2-c1ccccc1
inactive: T-47D breast 66.6% | MDA-MB-435 melanoma 102% | SW-620 colon 95.9% | MCF7 breast 89.4% | HCT-116 colon 90.2% | HCC-2998 colon 118% | KM12 colon 108%

O=C(Nc1cc(-c2cccnc2)nc(NCCCN2CCOCC2)n1)c1cc(Br)cc(C(F)(F)F)c1
inactive: T-47D breast 46.4% | SW-620 colon 75.4% | MCF7 breast 38.6% | HCT-116 colon 35.7% | HCC-2998 colon 37.8% | KM12 colon 80%
active: MDA-MB-435 melanoma 9.55%

Cc1ccc2c(n1)C(=O)C(Cl)=C(Nc1ccc(N3CCN(C)CC3)cc1)C2=O
inactive: HCC-2998 colon 95.3% | KM12 colon 92.1%
active: T-47D breast -61.1% | MDA-MB-435 melanoma -99.1% | SW-620 colon -69.8% | MCF7 breast -61.9% | HCT-116 colon -64.9%

CCOC(=O)CCC[P+](c1ccccc1)(c1ccccc1)c1ccccc1
inactive: T-47D breast 27.5% | MDA-MB-435 melanoma 60.4% | SW-620 colon 84.7% | MCF7 breast 59.7% | HCT-116 colon 63.4% | HCC-2998 colon 56.3% | KM12 colon 44.7%

Nc1nc(N)c2c(n1)NC(c1ccc(F)cc1)C1CCc3ccccc3C1=N2 (stereo not drawn)
inactive: T-47D breast 49.7% | MDA-MB-435 melanoma 54.4% | SW-620 colon 67.3% | MCF7 breast 26.9% | HCT-116 colon 31.9% | HCC-2998 colon 71.2% | KM12 colon 50.1%

O=C(N[C@@H]1CCCc2ccccc21)[C@H](CCC(=O)N1CCN(C2CCCCC2)CC1)N1C(=O)[C@@H](N2C(=O)OC[C@@H]2c2ccccc2)[C@H]1/C=C/c1ccccc1
inactive: T-47D breast 44.4% | SW-620 colon 37.7% | MCF7 breast 16.5% | HCT-116 colon 23.8% | HCC-2998 colon 11.6% | KM12 colon 35.5%
active: MDA-MB-435 melanoma 9.89%

O=C1NC(=O)C(Cc2ccc(OCc3ccc(-c4cc(F)c(F)c(F)c4)cc3)cc2)S1 (stereo not drawn)
inactive: T-47D breast 57.6% | MDA-MB-435 melanoma 99% | SW-620 colon 95.2% | MCF7 breast 83.9% | HCT-116 colon 83.9% | HCC-2998 colon 97.3% | KM12 colon 81.9%

O=C(OCc1ccc2c(Cl)cc(Cl)c(O)c2n1)N1CCNCC1
inactive: T-47D breast 29.9% | MDA-MB-435 melanoma 48.9% | SW-620 colon 26.2% | MCF7 breast 34.6% | HCT-116 colon 27.5% | HCC-2998 colon 60.2% | KM12 colon 31.5%

O=C1C(Cl)=C(Nc2ccc3cn[nH]c3c2)C(=O)c2ccccc21
inactive: KM12 colon 28%
active: T-47D breast -52.3% | MDA-MB-435 melanoma -95% | SW-620 colon -86% | MCF7 breast -68.3% | HCT-116 colon -98.6% | HCC-2998 colon -83%

COc1ccc(-c2cc(-c3ccc(OC)c(OC)c3)nc(SCCCCCC(=O)NO)n2)cc1
inactive: MDA-MB-435 melanoma 40.7% | SW-620 colon 32.8% | MCF7 breast 54.4% | HCT-116 colon 14.6% | HCC-2998 colon 86.7% | KM12 colon 63.9%
active: T-47D breast -1.6%

COC(=O)[C@H](CC(C)C)NC(=O)NC(=O)NC(=O)CI
inactive: T-47D breast 17.3% | MDA-MB-435 melanoma 72.7% | MCF7 breast 33.2% | HCT-116 colon 50% | HCC-2998 colon 91.9% | KM12 colon 94.1%
active: SW-620 colon -51.5%

CC(C)[C@H]1COC(=O)N1[C@@H]1C(=O)N([C@@H](CCC(=O)N2CCN(C3CCCC3)CC2)C(=O)N[C@@H]2CCCc3ccccc32)[C@@H]1/C=C/c1cccc(Cl)c1
inactive: T-47D breast 61.4% | MDA-MB-435 melanoma 32.7% | SW-620 colon 61.9% | MCF7 breast 34.7% | HCT-116 colon 32.7% | HCC-2998 colon 51.8% | KM12 colon 48.8%

COc1cc2c(cc1OC(C)=O)C(=O)CCCC2
inactive: T-47D breast 101% | MDA-MB-435 melanoma 102% | SW-620 colon 95.8% | MCF7 breast 92.3% | HCT-116 colon 82.6% | KM12 colon 106%
active: HCC-2998 colon -10.1%

NNC(=O)c1ccc(C(=O)NN)cc1
inactive: T-47D breast 133% | MDA-MB-435 melanoma 106% | SW-620 colon 99.2% | MCF7 breast 106% | HCT-116 colon 108% | HCC-2998 colon 100% | KM12 colon 107%

CC1Cc2c(ncnc2-n2cnc3ccccc32)N(C)c2ccccc21 (stereo not drawn)
active: MDA-MB-435 melanoma -23.7%
inactive: T-47D breast 33.3% | SW-620 colon 17.7% | MCF7 breast 18.2% | HCT-116 colon 21.3% | HCC-2998 colon 64.8% | KM12 colon 27.8%

COc1ccc2c(c1)C(C)Cc1c(Cl)ncnc1N2C (stereo not drawn)
inactive: HCC-2998 colon 22.3%
active: T-47D breast 4.2% | MDA-MB-435 melanoma -25.2% | SW-620 colon 3.63% | MCF7 breast 1.16% | HCT-116 colon 7.03% | KM12 colon 4.12%

COc1ccc(C2CC(c3cc(OC)c(OC)c(OC)c3)=NN2C(C)=O)cc1OCC(=O)Nc1nc2ccc(C(F)(F)F)cc2s1 (stereo not drawn)
inactive: T-47D breast 67.5% | MDA-MB-435 melanoma 69.5% | SW-620 colon 84.7% | MCF7 breast 65% | HCT-116 colon 30.5% | HCC-2998 colon 92.3% | KM12 colon 64.5%

C=C(C)[C@@H]1CC[C@]2(COCCC#N)CC[C@]3(C)[C@H](CC[C@@H]4[C@@](C)(CCCNCCC#N)[C@H](C(=C)C)CC[C@]43C)[C@@H]12
active: MDA-MB-435 melanoma 1.59% [100 µM] | SW-620 colon -38.3% [100 µM] | MCF7 breast 9.79% [100 µM] | HCT-116 colon -53.8% [100 µM]
inactive: T-47D breast 23.4% [100 µM] | HCC-2998 colon 12.9% [100 µM] | KM12 colon 27.4% [100 µM]

COc1ccc(C=C2c3ccccc3-c3ccccc32)cc1
inactive: T-47D breast 46.6% | SW-620 colon 19.4% | MCF7 breast 13% | HCT-116 colon 16.9% | HCC-2998 colon 73.6% | KM12 colon 24.8%
active: MDA-MB-435 melanoma -10.4%

Cn1cc(-c2noc(-c3cn(C)c4ncc(F)cc34)n2)c2cc(Cl)ccc21
inactive: T-47D breast 14% | MDA-MB-435 melanoma 68.5% | SW-620 colon 47.4% | MCF7 breast 38.5% | HCT-116 colon 44.5% | HCC-2998 colon 97% | KM12 colon 61.1%

Cc1ccc2c(c1)C(C)Cc1c(Cl)ncnc1N2C (stereo not drawn)
inactive: T-47D breast 51.8% | SW-620 colon 16.6% | MCF7 breast 13.5% | HCT-116 colon 12.9% | HCC-2998 colon 20.5%
active: MDA-MB-435 melanoma 6.38% | KM12 colon 9.89%

COc1ccc2c(c1)c(-c1noc(-c3cn(C)c4ncc(F)cc34)n1)cn2C
inactive: T-47D breast 76.8% | MDA-MB-435 melanoma 77.1% | SW-620 colon 82% | MCF7 breast 54.6% | HCT-116 colon 80.7% | HCC-2998 colon 90% | KM12 colon 87.8%

CCCn1ccnc1C(O)c1ccc(OCc2ccccc2)c(OC)c1 (stereo not drawn)
inactive: T-47D breast 83.3% | MDA-MB-435 melanoma 94.3% | SW-620 colon 98% | MCF7 breast 85.4% | HCT-116 colon 92.6% | HCC-2998 colon 95.8% | KM12 colon 101%

COc1ccc2c(c1)C(C)Cc1c(ncnc1-n1cnc3ccccc31)N2C (stereo not drawn)
active: MDA-MB-435 melanoma 0.335%
inactive: T-47D breast 56.9% | SW-620 colon 23.8% | MCF7 breast 18.6% | HCT-116 colon 10.3% | HCC-2998 colon 25.4% | KM12 colon 17.8%

CC1Cc2c(Cl)ncnc2N(C)c2ccc(Cl)cc21 (stereo not drawn)
inactive: HCC-2998 colon 36.9% | KM12 colon 10.1%
active: T-47D breast 2.19% | MDA-MB-435 melanoma 3.3% | SW-620 colon 6.73% | MCF7 breast 7.64% | HCT-116 colon 7.96%

COc1cc2c(c(OC)c1)C1c3cc(OC)ccc3NC(=O)N1CC2 (stereo not drawn)
active: MDA-MB-435 melanoma 9.36%
inactive: T-47D breast 88.7% | SW-620 colon 49.4% | MCF7 breast 58.3% | HCT-116 colon 65.2% | HCC-2998 colon 94% | KM12 colon 49.4%

Cc1cccc(/C=C2\N=C(c3ccccc3)N(c3ccc(S(N)(=O)=O)cc3)C2=O)c1
inactive: T-47D breast 85.2% | MDA-MB-435 melanoma 92.3% | SW-620 colon 104% | MCF7 breast 82.1% | HCT-116 colon 83.9% | HCC-2998 colon 99.8% | KM12 colon 98.1%

O=C(O)c1cn(C2CC2)c2cc(N3CCN(Cc4cc(Cl)ccc4O)CC3)c(F)cc2c1=O
inactive: T-47D breast 67.4% | MDA-MB-435 melanoma 74.2% | SW-620 colon 83.6% | MCF7 breast 54.6% | HCT-116 colon 72.3% | HCC-2998 colon 82.4% | KM12 colon 62.5%

From PubChem BioAssay (NCI)
